Our source for the Potency values is PubChem BioAssay (NCATS).

Test [1] can be described thus: BET inhibitor-based combinations targeting novel dependencies in MECOM-rearranged (r) AML: MV-4-11 cell line (AID 2202233). Further: nearly all actives have a fitted effect of over 45% in size. The method, boiled down: (§1)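 First, 500 cells per well were seeded; next, drugs were pinned as 11-point doses; then plates sat 48 hr in the incubator; finally CellTiter-Glo was added and luminescence read, with AUC and Z-AUC computed.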
A short description of test [2]: BET inhibitor-based combinations targeting novel dependencies in MECOM-rearranged (r) AML: HNT-34 cell line (AID 2202234). Further: nearly all actives have a fitted effect of over 35% in size. The method, boiled down:
as §1

Test [3] is described as follows: BET inhibitor-based combinations targeting novel dependencies in MECOM-rearranged (r) AML: AML-191 cell line (AID 2202236; further: nearly all actives have a fitted effect of over 35% in size). The method, boiled down: (§2)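 Each compound was tested at eleven concentrations on cells seeded at 500/well. After two days' incubation, ATP-based luminescence reported viability; responses relative to DMSO and blank wells yielded AUC and cell-line-centred Z-AUC.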

The nature of test [4]: BET inhibitor-based combinations targeting novel dependencies in MECOM-rearranged (r) AML: AML-194 cell line (AID 2202237; further: nearly all actives have a fitted effect of over 40% in size). In a few lines:
as §2

Test [5] in a line: BET inhibitor-based combinations targeting novel dependencies in MECOM-rearranged (r) AML: UCSD-AML1 cell line (AID 2202235). Further: nearly all actives have a fitted effect of over 40% in size. The method, boiled down: as §1

Records with an inconclusive call do not appear. Calls of active or inactive are those of the source. The call rests on the fitted dose curve; in most records, active means well fitted curve in the direction sought with a large enough effect; inconclusive means small, poorly fitted or top-dose-only effect, or another doubt; inactive means no such curve, though single readings can be large; an effect the other way counts as inactive or inconclusive.
Potency means the concentration at half of the fitted maximal effect.

`Cn1cc(-c2cc(Oc3cc(F)c(NC(=O)C4(C(=O)Nc5ccccc5)CC4)cc3F)ccn2)cn1`: the Potency in test [1] was 0.742 µM (active).
`CC1=C2C[C@H]3[C@@H](CC[C@@H]4C[C@H](NS(C)(=O)=O)CC[C@@]43C)[C@@H]2CC[C@@]2(C1)O[C@@H]1C[C@H](C)CN[C@H]1[C@H]2C`: the Potency in test [1] was 16.6 µM (active); in test [2], 16.6 µM (active); in test [3] it was 20.9 µM (active); in test [4], 23.5 µM (active).
Take `COc1ccc(C2=N[C@H](c3ccc(Cl)cc3)[C@H](c3ccc(Cl)cc3)N2C(=O)N2CCNC(=O)C2)c(OC(C)C)c1`: the values for the Potency in test [1], in test [2] and in test [3] were 23.5 µM (active), 23.5 µM (active) and 26.3 µM (active), respectively. For the same compound, in test [5], the Potency entry was “inactive”.
For the compound `CNC(=O)c1ccc(N2C(=S)N(c3ccc(C#N)c(C(F)(F)F)c3)C(=O)C2(C)C)cc1F`, the Potency in test [1] was 18.6 µM (active). Further, the Potency entry in test [5], in test [3] and in test [4] was “inactive” each time.
Take `Cc1c(-c2ccc(-c3ccccc3F)cc2)nc2ccc(F)cc2c1C(=O)O`: the Potency was 0.209 µM (active) in test [1] and 0.662 µM (active) in test [4]. Besides, the Potency entry in test [2] was “inactive”.
Consider `CNC(=O)[C@@H](NC(=O)[C@H](CC(C)C)[C@H](O)C(=O)NO)C(C)(C)C`, for which the Potency in test [1] is 16.6 µM (active); in test [2], 14.8 µM (active); in test [3] it was 20.9 µM (active).
`CCN1C(=O)N2Cc3cc(OC)cc(OC)c3[C@@H](C)C=C2C12CCN(Cc1cc(C)cc(C)c1)CC2`: the Potency in test [1] was 29.5 µM (active); in test [2] it was 23.5 µM (active).
`CONC(=O)Nc1ccc(-c2sc3c(c2CN(C)C)c(=O)n(-c2ccc(OC)nn2)c(=O)n3Cc2c(F)cccc2F)cc1`: the Potency result in test [1], in test [2], in test [5] and in test [4] was “inactive” in each case.
Consider `CCN1C(=O)CNc2ncc(-c3ccc(-c4ncn[nH]4)nc3C)nc21`, for which the figures for the Potency in test [1], in test [2] and in test [5] were 1.66 µM (active), 2.09 µM (active) and 0.186 µM (active), respectively.
